Results taken from PubChem BioAssay AID1259324 (C. David Weaver Laboratory, Vanderbilt University, 2017).
Fewer than 10 of roughly 34,000 compounds were called active.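 How the source made its calls: active means primary screen hit, no activity in plain HEK293 cells, and in GIRK2-only cells above 5% efficacy rising with concentration; inactive means the rest, including fluorescent compounds.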 Not all results are given here.

Target: G protein-activated inward rectifier potassium channel 2 (Homo sapiens) (UniProt P48051)
Assay: activators of NPY4-receptor-primed GIRK2 channels, summary, cell-based, HEK293, thallium flux (AID 1259324)
Conditions: HEK293 GIRK2/NPY4 cells, thallium flux fluorescence

Sequence of G protein-activated inward rectifier potassium channel 2 (Homo sapiens) (P48051 whole entry, looked up): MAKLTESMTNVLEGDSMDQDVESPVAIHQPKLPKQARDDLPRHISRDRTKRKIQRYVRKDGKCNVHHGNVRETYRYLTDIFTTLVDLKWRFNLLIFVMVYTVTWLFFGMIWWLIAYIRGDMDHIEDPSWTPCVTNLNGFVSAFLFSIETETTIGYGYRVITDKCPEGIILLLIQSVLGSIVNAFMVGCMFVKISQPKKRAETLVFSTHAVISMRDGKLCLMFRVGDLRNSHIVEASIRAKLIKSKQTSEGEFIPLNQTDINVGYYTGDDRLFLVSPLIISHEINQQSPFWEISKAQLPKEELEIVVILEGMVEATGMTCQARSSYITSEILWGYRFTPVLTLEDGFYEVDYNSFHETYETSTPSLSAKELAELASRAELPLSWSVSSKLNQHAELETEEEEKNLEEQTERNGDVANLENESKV

outcome, inactive:
CON(C)C(=O)C1CN(C(=O)c2cccs2)C1
COc1cn(CC(=O)Nc2ccc3c(c2)OCO3)c(CSc2ncccn2)cc1=O
CCOC(=O)C1CCN(C(=O)c2csc(Nc3ccccc3)n2)CC1
COc1ccc(CC(=O)NCCOc2ccc(F)cc2)cc1OC
CCOc1ccc2nc(NC(=O)c3ccc(S(=O)(=O)N(C)C)o3)sc2c1
O=c1[nH]c(SCc2nc(-c3cccc(C(F)(F)F)c3)no2)nc2ccsc12
COc1cc(N2CCN(S(C)(=O)=O)CC2)nc(OC)n1
CCC(CO)NC(=O)C(=O)Nc1c2c(nn1-c1ccccc1)CS(=O)(=O)C2 (configuration not stated)
CN1CCN(C(CNS(=O)(=O)c2ccc(C(C)(C)C)cc2)c2cccn2C)CC1 (configuration not stated)
COc1cccc(-n2nnnc2SCC(=O)Nc2ccccc2Cl)c1
COc1ccc(Cc2nnc(Nc3cc(C)ccc3C)[nH]c2=O)cc1
Cc1cc(=O)n(CC(=O)Nc2ccncc2)cn1
CCCCOc1ccc(C(=O)Nc2ccc3c(c2)CCC(=O)N3CCC)cc1
COc1cccc(C(=O)NCC2COC3(CCCCC3)O2)c1OC (configuration not stated)
NC(=O)C1CCN(c2oc(-c3ccco3)nc2S(=O)(=O)c2ccc(Cl)cc2)CC1
Cc1nnc(NC(=O)CCn2cnc3c(cnn3-c3ccc(F)cc3)c2=O)s1
O=C(NCC(=O)N1CCOC(c2ccccc2)C1)C(=O)NCc1ccccc1Cl (configuration not stated)
O=C(NCCc1ccc(F)cc1)c1cc(=O)c(OCc2ccccc2)co1 inactive; active
NC(=O)C1Cc2ccccc2N1C(=O)Nc1ccc2c(c1)OCO2 (configuration not stated)
CCc1nnc(NC(=O)c2nnn(-c3ccc(Cl)cc3)c2C)s1
COc1ccc(NC(=O)C2CCCCC2)cc1N1CCCCC1=O
COCCNC(=O)c1ccc(Oc2c(C)oc3cc(OC)ccc3c2=O)cc1
CN(C(=O)c1cccc(F)c1)C1(C)CCS(=O)(=O)C1 (configuration not stated)
Cc1cn2c3c(=O)n(C)c(=O)n(C)c3nc2n1CC(=O)c1ccc(Cl)cc1
Cc1cccc(NC(=O)c2ccc3nn(CC(=O)Nc4ccc(C)c(F)c4)c(=O)n3c2)c1
Cc1cccc(CC(=O)NCC2(c3cccs3)CCCC2)c1
CS(=O)(=O)N1CCC(CNC(=O)c2ccc(F)c(F)c2)CC1
O=C(NCCCN1CCCC1=O)C(=O)Nc1c2c(nn1-c1cccc(Cl)c1)CSC2
COc1ccc(S(=O)(=O)NCC(c2ccc(C)cc2)N2CCN(C)CC2)cc1OC (configuration not stated)
Cc1nc(-c2cccs2)c(CCC(=O)N(C)C2CCS(=O)(=O)C2)s1 (configuration not stated)
CNc1nn(CC(=O)Nc2ccc(C(C)=O)cc2)c(N)c1-c1nc(-c2ccc(C)cc2)no1
Cc1cc(-c2nnc(NC(=O)c3cccc(Oc4ccccc4)c3)o2)n(C)n1 inactive; active
COCC(C)(O)CNC(=O)Cc1cccc(C)c1 (configuration not stated)
CN1CCOc2ccc(NC(=O)C3(c4ccc(F)cc4)CC3)cc2C1=O
O=c1oc(-c2ccncc2)nc2c(Cl)cccc12
O=C(Cn1nc(C2CC2)c2cnn(-c3ccc(F)cc3)c2c1=O)N1CCOCC1
COC(=O)c1ccc(C(=O)NCCCC(=O)Nc2cccc3cccnc23)cc1
CN(C)C(=O)C(NC(=O)OC(C)(C)C)c1ccccc1Cl (configuration not stated)
CC(C)S(=O)(=O)c1ccc(CC(=O)NCc2n[nH]c(=O)c3ccccc23)cc1
O=C(c1ccc(N2CCCC2)nn1)N1CCN(C(=O)c2ccco2)CC1
O=C(c1ccc2c(c1)OCO2)N(Cc1ccsc1)Cc1ccccn1
CSc1nnc(CNC(=O)C23CC4CC(CC(C4)C2)C3)n1-c1ccccc1
Cc1ccc(S(=O)(=O)NCCNc2ccc(Nc3cccc(C)n3)nn2)c(C)c1
O=c1c2cn[nH]c2nc(SCc2nc(-c3ccccc3)no2)n1-c1ccccc1
O=C(Cc1cccc2ccccc12)NCCOc1ccc2c(c1)OCO2
Cc1cc(C)c2sc(N3CCN(C(=O)C4CCCN(S(C)(=O)=O)C4)CC3)nc2c1 (configuration not stated)
COc1cccc(C(=O)Nc2ccc(N3CCCC3=O)c(OC)c2)c1
Cc1ccc(NC(=S)NC(=O)c2ccc(F)cc2)nc1
Cc1cc(C)n(S(=O)(=O)c2cccc(S(C)(=O)=O)c2)n1
COc1ccc(-c2cc3c(=O)n(Cc4nc(-c5ccc(OC)cc5OC)no4)ccn3n2)cc1
CSc1ccccc1C(=O)Nc1nnc(-c2cc(C)nn2C)o1
Cn1c(=O)c2c(nc3n(CC(=O)O)c(-c4ccccc4)cn23)n(C)c1=O
COc1nn(C)cc1-c1nnc(SCC(=O)N2CCCc3ccccc32)n1C
Cc1cccc(CS(=O)(=O)NCC2(O)CCc3ccccc32)c1 (configuration not stated)
COC(=O)c1ccc(NC(=O)Cn2c(=O)n(C(C)C)c(=O)c3nscc32)cc1
NS(=O)(=O)c1ccc(NC(=O)c2ccc(=O)n(Cc3ccc(F)cc3)c2)cc1
CCOC(=O)Cc1csc(NC(=O)c2nc(-c3cnccn3)no2)n1
Cc1cccc(Nc2ccc(N3CCN(S(=O)(=O)c4cccs4)CC3)nn2)n1
COCCNC(=O)CCn1cnc2c(cnn2C(C)(C)C)c1=O
O=S(=O)(NCC#CCN1CCc2ccccc2C1)c1c(F)cccc1F
Cc1ccc(-c2ccc(=O)n(CCCC(=O)Nc3ccc(S(N)(=O)=O)cc3)n2)cc1
COc1cc(OC)cc(C(=O)N2CCc3cc(S(=O)(=O)NC4CCCC4)ccc32)c1
Cn1cccc1C(CNS(=O)(=O)c1ccc(F)cc1)N1CCOCC1 (configuration not stated)
Cn1cccc(C(=O)N2CCC(c3nnc(-c4ccco4)s3)CC2)c1=O
O=C(NCC1(c2cccs2)CCOCC1)Nc1cccc(C(F)(F)F)c1
CC(=O)c1ccc(S(=O)(=O)N2CCC(c3nnc(C4CC4)o3)CC2)cc1
COc1ccc(Cl)cc1N1CC(c2nc(-c3ccccc3C)no2)CC1=O (configuration not stated)
